# Tau fluor cs: Counterscreen qHTS for Inhibitors of Tau Fibril Formation, Fluorescence Polarization. tau K18 P301L Alexa594 fluorescence, heparin fibrillization. Potency, µM (titrated, usually from 57.7 µM), for inactives: at the top dose activity change, negative = decrease. 280,000 tested, 0.93% active. AID 1463, 2008; also: nearly all actives have a fitted effect of over 55% in size
#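 Human K18 P301L tau (15 uM unlabeled plus 0.24 uM Alexa 594-labeled, final) in 100 mM sodium acetate pH 7 was mixed with compound and 20 uM heparin and incubated 6 hr at 37 C.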
# Tau fibril ThT: qHTS for Inhibitors of Tau Fibril Formation, Thioflavin T Binding | recombinant tau K18 P301L (four-repeat tau fragment), heparin-induced fibrillization, ThT fluorescence | 270,000 tested, 2.1% active | Potency, µM (highest dose often 57.4 µM), for inactives: at the highest dose activity, negative = inhibition, usual class: inhibitors | Microtubule-associated protein tau (Homo sapiens), P10636; also: nearly all actives have a fitted effect of over 55% in size
# Target sequence (P10636 561-689 P618L limits assumed): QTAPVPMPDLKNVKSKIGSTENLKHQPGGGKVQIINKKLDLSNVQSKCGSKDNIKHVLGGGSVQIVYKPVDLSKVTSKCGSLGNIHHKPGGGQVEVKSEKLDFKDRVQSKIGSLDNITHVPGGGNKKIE
#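 Tau K18 P301L fragment (15 uM unlabeled plus 0.24 uM Alexa 594-labeled) in 100 mM sodium acetate pH 7 with compound, fibrillization induced by 20 uM heparin for 6 hr at 37 C. Thioflavin T (30 uM) added, fluorescence read after 1 hr (ex 450, em 510 nm).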
# Tau FP inhib: qHTS for Inhibitors of Tau Fibril Formation, Fluorescence Polarization | Microtubule-associated protein tau (Homo sapiens), P10636 | K18 P301L tau heparin fibrillization, Alexa594 FP, 6 h | Potency, µM (top dose mostly 57.7 µM), for the others: top-dose activity, negative = inhibition, actives largely listed as inhibitors | 280,000 tested, 0.39% active | AID 1468, 2008; also: nearly all actives have a fitted effect of over 55% in size
#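 Read-out: fluorescence polarization of Alexa 594-labeled tau (0.24 uM), 555 nm excitation, 632 nm emission. Mixtures held 15 uM unlabeled K18 P301L, compound and 20 uM heparin, pH 7 acetate buffer, incubated 6 hr at 37 C.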
# ALDH1A1 block: qHTS Assay for Inhibitors of Aldehyde Dehydrogenase 1 (ALDH1A1) | AID 1030, 2008 | Purified ALDH1A1, NADH fluorescence, propionaldehyde substrate | 220,000 tested, 7.3% active | Aldehyde dehydrogenase 1A1 (Homo sapiens), P00352 | Potency, µM (top dose mostly 75.3 µM), inactives show top-dose activity, negative = inhibition, usual class: inhibitors; active = well fitted inhibition curve with a large enough effect, not every such curve was filed as active; inconclusive = small, poorly fitted or top-dose-only effect, or another doubt; inactive = no such curve, though single readings can be large or run the other way;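 also: plate controls were no enzyme wells and a reference inhibitor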
# Target sequence (P00352 whole entry, looked up): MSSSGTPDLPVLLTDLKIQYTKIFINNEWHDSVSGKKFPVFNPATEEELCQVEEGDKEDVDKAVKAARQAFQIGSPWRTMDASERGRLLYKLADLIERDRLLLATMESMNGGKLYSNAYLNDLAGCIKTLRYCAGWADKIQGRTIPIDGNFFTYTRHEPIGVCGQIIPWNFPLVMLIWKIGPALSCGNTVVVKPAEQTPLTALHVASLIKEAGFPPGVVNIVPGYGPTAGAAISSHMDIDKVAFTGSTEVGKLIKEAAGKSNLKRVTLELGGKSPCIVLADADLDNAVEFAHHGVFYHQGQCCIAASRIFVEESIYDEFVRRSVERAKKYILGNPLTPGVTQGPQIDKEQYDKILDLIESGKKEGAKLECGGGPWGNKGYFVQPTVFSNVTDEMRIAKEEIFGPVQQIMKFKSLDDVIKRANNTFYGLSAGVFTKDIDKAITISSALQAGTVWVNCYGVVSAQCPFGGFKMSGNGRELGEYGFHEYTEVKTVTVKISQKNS
# NPSR antag: qHTS Assay for Antagonists of the Neuropeptide S Receptor: cAMP Signal Transduction | Q6W5P4 | CHO-NPSR cells, cAMP TR-FRET, antagonist mode | Potency, µM (doses to about 38.3 µM), for inactives: at the highest dose activity change, negative = inhibition, usual class: inhibitors | 220,000 tested, 1% active | AID 1461, 2008; also: nearly all actives have a fitted effect of over 50% in size
# HPGD block: qHTS Assay for Inhibitors of HPGD (15-Hydroxyprostaglandin Dehydrogenase) | 15-hydroxyprostaglandin dehydrogenase [NAD(+)] (Homo sapiens), P15428 | purified HPGD, NADH fluorescence kinetic, PGE2 substrate | Potency, µM, for inactives: at the highest dose activity change, negative = inhibition, actives largely listed as inhibitors | 150,000 tested, 4.3% active; active = well fitted inhibition curve with a large enough effect, not every such curve was filed as active; inconclusive = small, poorly fitted or top-dose-only effect, or another doubt; inactive = no such curve, though single readings can be large or run the other way
#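 NADH formation kinetics: reaction with 30 uM PGE2 and 1 mM NAD+ (final), 20 nM enzyme, Tris-HCl pH 8 with Tween 20, after 15 min compound preincubation at room temperature. Fluorescence change, last versus first of five reads.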
# * hit, by the source's call; ? = inconclusive; . = no result shown; [ ] = another dose, or the depositor's remark. Rows were chosen to be rich in hits. Some 9.5% of all compounds tested hit in one or more screens of this group. Unless noted, calls follow the shape of the dose curve; as a rule, active = well fitted curve in the direction sought with a large enough effect; inconclusive = small, poorly fitted or top-dose-only effect, or another doubt; inactive = no such curve, though single readings can be large; an effect the other way counts as inactive or inconclusive. Unless noted, % is scaled to controls: 0 for no effect and ±100 for the full control effect; potency is read from the fitted curve at half-maximal effect.
SMILES,Tau fluor cs,Tau fibril ThT,Tau FP inhib,ALDH1A1 block,NPSR antag,HPGD block
O=C(CSc1ccc(Cl)cc1)NC1CCCC1,-4.1%,-4.3%,13.2%,-4.4%,-4.3%[46.1 µM],10µM*
Clc1ccc(CCNC(c2ccc(Cl)cc2)c2nnc(-c3ccccc3)o2)cc1 (stereo not drawn),-13.9%,-16.4%,3.9%,.,.,.
CCOC(=O)c1cnc2ccc(C)cc2c1Nc1ccc(N2CCOCC2)cc1,?,28.2µM*,?,1.2%,?,-15.8%
Cc1cc(C)c(C#N)c(SCC(O)CS(=O)(=O)Cc2ccccc2)n1 (stereo not drawn),-0.6%,11.8%,2.2%,28.2µM*,-19.3%[46.1 µM],-17.8%
COc1ccc(OC)c(CCNC(=O)c2cc3c(=O)n(C)c4ccccc4c3n2C)c1,-16.1%,?,7.2%,.,.,.
O=C(N=c1ccn(-c2nc3ccccc3nc2NS(=O)(=O)c2ccc(Cl)cc2)cc1)c1ccccc1Cl,-18.8%,?,-10.6%,0.631µM*,44.2%,.
Cc1cccnc1Sc1c([N+](=O)[O-])ncn1C,1.7%,-4.2%,8.7%,15.8µM*,-7.8%[46.1 µM],-7.9%
Cc1cc(C)nc(/N=C(\N)C2=C(O)CC(C)(C)CC2=O)n1,-1.8%,-3.0%,-4.4%,3.16µM*,-19.1%[46.1 µM],-5.3%
COC(=O)C1=C(C)N(c2ccc(Cl)cc2)/C(=C/c2ccc(O)cc2)C1=O,-1.6%,?,4.1%,7.5%,-43.9%,.
CC1CCN(S(=O)(=O)c2ccc(NC(=O)Cn3nnc(-c4ccccc4)n3)cc2)CC1,?,11.5%,?,4.5%,?,-2.8%
Cc1ccc(NC(=S)NNC(=S)NCc2ccccc2)cc1,-17.1%,-15.9%,5.2%,0.631µM*,-1.9%[46.1 µM],-27.0%
CCOC(=O)C1(C)/C(=N/Nc2ccc(S(N)(=O)=O)cc2)C(=O)C(=O)N1c1ccccc1 (stereo not drawn),-22.8%,11.2µM*,-1.2%,17.8µM*,-22.8%,.
Cn1cnnc1SCc1ccc(C(=O)N=Nc2c(O)n(C)c3ccccc23)cc1,-12.5%,?,-1.8%,2.1%,-29.6%,-10.5%
COc1ccc(CNC(=O)C2CSC(=O)C2)cc1 (stereo not drawn),2.1%,1.6%,3.0%,4.1%,-3.5%[46.1 µM],-9.5%
CC(C)Cn1cc(C(=O)NCc2cccs2)c2c3ccccc3n(C)c2c1=O,-27.1%,10µM*,-4.5%,1µM*,-12.5%[46.1 µM],.
CCN(CC)S(=O)(=O)c1ccc(N2CCOCC2)c(NC(=O)c2cc(=O)[nH]c3ccccc23)c1,1.7%,4.4%,-8.4%,14.1µM*,-8.7%,.
CN1/C(=C/C(=O)C2CCC2)Sc2ccccc21,-6.7%,-16.1%,4.4%,3.55µM*,16.0%[46.1 µM],-28.9%
COc1ccc2c(CC(=O)N3CCN(S(=O)(=O)c4cccs4)CC3)coc2c1,-6.0%,-10.0%,0.3%,2.82µM*,-8.0%[46.1 µM],-5.4%
O=[N+]([O-])c1ccc(/C=N/NC(=S)Nc2ccccc2F)o1,-16.4%,?,-0.7%,?,9.6%,-12.0%
Nc1nc(-c2ccc3ccccc3c2)cc(-c2cc(-c3ccc4ccccc4c3)nc(N)n2)n1,.,.,.,7.2%[13.5 µM],.,-3.3%
Fc1ccc(/C=C2\CCCC3=C2NC(=S)NC3c2ccc(F)cc2)cc1 (stereo not drawn),-16.4%,?,?,?,-1.8%,25.1µM*
C=C1c2c(Cl)ccc(O)c2C(O)=C2C(=O)[C@@]3(O)C(O)=C(C(N)=O)C(=O)[C@@H](N(C)C)[C@@H]3[C@@H](O)[C@H]12,.,.,.,?,.,-21.2%
CN1C(=S)N(c2ccccc2)C(=O)/C1=C/c1ccco1,-5.1%,-16.4%,-3.7%,12.6µM*,-12.8%,-20.6%
OC(CCN1CCOCC1)(c1ccc(Cl)cc1)C1CCCCC1 (stereo not drawn),-6.2%,-9.2%,-1.2%,7.08µM*,-11.8%[46.1 µM],2.6%
Cc1ccc(C(=O)n2ncn(C)c2=S)cc1,4.5%,-8.9%,8.7%,6.31µM*,27.2%,.
SMILES,Tau fluor cs,Tau fibril ThT,Tau FP inhib,ALDH1A1 block,NPSR antag,HPGD block
O=[N+]([O-])c1ccc(N/N=C/c2c[nH]c3ccccc23)c(S(=O)(=O)Nc2ccc(Cl)cc2)c1,3.16µM*[quencher],3.16µM*,-10.5%,-8.2%,15.8µM*,3.3%
O=C(NCC1CCCO1)C1CCN(S(=O)(=O)N2CCCC2)CC1 (stereo not drawn),4.6%,-2.8%,6.3%,0.4%,1.2%[46.1 µM],?
N#CC(C#N)=Cc1ccc(OCC(=O)N2CCOCC2)cc1,-17.1%,?,?,8.91µM*,-24.7%,.
O=C1/C(=C\c2cccs2)Sc2ccc3ccccc3c21,-21.7%,1µM*,-2.0%,8.4%,-7.1%,-8.0%
CCCCCn1c(=O)[nH]c2cc(C(=O)NCc3ccc(F)cc3)ccc2c1=O,-0.1%,-4.1%,-10.0%,.,.,.
Cc1ccc(C2CC(=O)N3CN(Cc4ccco4)CSC3=C2C#N)cc1 (stereo not drawn),-10.4%,25.1µM*,?,11.2µM*,-9.0%[46.1 µM],15.8µM*
Cc1ccc(C#CC2C=CC(Oc3ccc4c(c3)OCO4)C(CO)O2)c(C)c1 (stereo not drawn),-7.3%[11.6 µM],-7.0%[11.5 µM],2.7%[11.6 µM],0.3%[13.5 µM],.,.
CCOC(=O)CSc1nnc(-c2cccs2)n1-c1ccccc1,-1.2%,-4.5%,-5.4%,?,-18.5%[46.1 µM],28.2µM*
COc1cccc(/C=C/C(=O)OCC(=O)Nc2ccc(S(=O)(=O)N3CCCC3)cc2)c1,1.9%,2.5%,-9.1%,7.08µM*,2.9%,?
Clc1ccccc1-c1nnc(-c2ccccc2Cl)o1,-12.0%,-15.2%,9.2%,-9.0%,-15.5%,15.8µM*
C=C(C)C(=O)NNc1ccccc1,2.8%,-6.1%,5.1%,22.4µM*,5.6%,.
COc1ccc(C(=O)NCC(=O)OCC(=O)N2CCC(C)CC2)cc1OC,-0.6%,5.2%,2.0%,3.0%,3.2%,.
CCC(C)NS(=O)(=O)c1ccc(S(=O)(=O)N2CC=C(c3ccc(F)cc3)CC2)cc1 (stereo not drawn),-20.8%,-0.3%,?,-1.8%,-31.1%,?
COCCNC(=O)c1cnn2c1NC(c1ccco1)CC2C(F)(F)F (stereo not drawn),-2.6%,-10.2%,4.7%,?,6.7%[46.1 µM],25.1µM*
Cn1c(N)c(C(=O)/C=C/c2ccccc2)c(=O)[nH]c1=O,-1.7%,-3.5%,2.9%,-6.8%,-20.6%,.
COc1ccc(S(=O)(=O)N(C)c2ccc(C(=O)NCCC(C)C)cc2)cc1,-16.6%,-12.5%,3.1%,-15.9%,-18.6%[46.1 µM],2µM*
COc1ccc(Br)c(C(=O)NCCC(C)C)c1,2.7%,-0.9%,7.7%,6.0%,21.6%,12.6µM*
CC1(C)CC2(CCO1)C(Nc1ccccc1)=NC(=S)N2CC(N)=O (stereo not drawn),-8.2%,-4.4%,-3.5%,0.0%,11.8%,.
O=[N+]([O-])c1ccc(Cl)cc1Cl,.,.,.,-0.8%,.,-1.6%
CC(=O)O[C@@H]1CC[C@]2(C)C(=C[C@@H]([C@@H]3C=C4C[C@@H](OC(C)=O)CC[C@]4(C)C4=C3[C@H]3C[C@@H]5O[C@@]6(CC[C@H](C)CO6)[C@@H](C)[C@@H]5[C@@]3(C)CC4)C3=C2CC[C@@]2(C)[C@H]4[C@@H](C)[C@]5(CC[C@H](C)CO5)O[C@@H]4C[C@H]32)C1,.,.,.,?,.,-4.9%
O=C(CSc1nnc(-c2ccccc2Cl)o1)N1CCCCC1,1.4%,-2.0%,-4.7%,?,-22.9%[46.1 µM],25.1µM*
Cc1ccc(N2CN(Cc3ccco3)CNC2=S)cc1,-6.2%,-7.3%,-10.4%,?,5.7%,.
